# Results as given in PubChem BioAssay (EPA / NIEHS).
# Values joined by “and” are separate entries in the source; they are usually repeats but may differ in a detail not shown here. Identical values can stand only once. Inconclusive results are not listed. Active and inactive are the calls of the source. The calls were made as follows, unless noted: active = hit-call score of the fitted dose curve at least 0.9, where 1 is the maximum; inconclusive = response in the unintended direction; inactive = score below 0.9.
# Key:
# [1] = Tanguay_ZF_120hpf_PE_legacy: (Legacy) Oregon State University Tanguay Lab 120 Hour Post-fertilization zebrafish Assay for Pericardial Edema (AID 2283640)
# Procedure, shortened: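 Scoring was binary, by brightfield microscopy at 120 hpf, and skipped where mortality occurred. Wild-type embryos were kept under sealed, foil-covered static exposure at 28C in 0.64% (vol/vol) DMSO.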
# [2] = Tanguay_ZF_120hpf_BRAI_legacy: (Legacy) Oregon State University Tanguay Lab 120 Hour Post-fertilization zebrafish Assay for Brain Malformation (AID 2283641)
# Procedure, shortened: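 Binary brightfield scoring of brain malformation at 120 hpf in Tropical 5D larvae held under static exposure at 28C (0.64% v/v DMSO), non-mortality endpoints skipped if dead. Positive control: 5uM trimethyltin chloride; fit versus DMSO.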
# [3] = Tanguay_ZF_120hpf_SOMI_legacy: (Legacy) Oregon State University Tanguay Lab 120 Hour Post-fertilization zebrafish Assay for Somite Malformation (AID 2283647)
# Procedure, shortened: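 Binary somite-defect scoring at 120 hpf, omitted for embryos that died, in wild-type (Tropical 5D) zebrafish with chorion removed by pronase at 4 hpf; static exposure began 6 hpf, single embryos per well, 28C, 0.64% DMSO; fitted positive versus DMSO.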
# [4] = Tanguay_ZF_120hpf_PFIN_legacy: (Legacy) Oregon State University Tanguay Lab 120 Hour Post-fertilization zebrafish Assay for Pectoral Fin Malformation (AID 2283648);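 also: each larva judged yes or no for fin defect by brightfield with dead larvae skipped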
# Procedure, shortened: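 5D WT zebrafish; pronase dechorionation 4 hpf; 1 embryo/well at 6 hpf; static exposure to 120 hpf, 28C, sealed, foil-covered; final DMSO 0.64% v/v; 5 uM trimethyltin chloride positive control; fin defect scored yes/no.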
# [5] = Tanguay_ZF_120hpf_CFIN_legacy: (Legacy) Oregon State University Tanguay Lab 120 Hour Post-fertilization zebrafish Assay for Caudal Fin Malformation (AID 2283649)
# Procedure, shortened: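 Binary brightfield scoring of caudal fin defects at 120 hpf after static, light-shielded exposure at 28C from 6 hpf. Tropical 5D embryos, chorion removed with pronase at 4 hpf, final DMSO 0.64%.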
# [6] = Tanguay_ZF_120hpf_PIG_legacy: (Legacy) Oregon State University Tanguay Lab 120 Hour Post-fertilization zebrafish Assay for Pigmentation Malformation (AID 2283650)
# Procedure, shortened: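 Pronase dechorionation at 4 hpf; embryos plated at 6 hpf, one per well; static exposure, sealed and foil-covered, 28C, to 120 hpf; pigmentation read by brightfield, binary; DMSO 0.64% baseline, 5uM trimethyltin chloride positive control.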
# [7] = Tanguay_ZF_120hpf_CIRC_legacy: (Legacy) Oregon State University Tanguay Lab 120 Hour Post-fertilization zebrafish Assay for Circulatory Malformation (AID 2283651)
# Procedure, shortened: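 Read-out: presence or absence of circulatory malformation at 120 hpf, scored by brightfield microscopy, fitted in the gain-of-signal direction against DMSO baseline. Wild-type 5D larvae were exposed from 6 hpf after enzymatic chorion removal.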
# [8] = read-out: solute carrier (SLC22A6), SLC22A6 (gene 9356); assay: LTEA_HepaRG_SLC22A6: Life Technologies and Expression Analysis (LTEA) Assay for solute carrier (SLC22A6) using HepaRG (AID 2283653; active = hit-call score of the fitted dose curve at least 0.9, where 1 is the maximum; inactive = score below 0.9); conditions: mRNA level, 48 h; actives raise or lower the signal
# Procedure, shortened: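 SLC22A6 transcript was measured by TaqMan qRT-PCR, normalized to three housekeeping genes, after 48 h duplicate exposure of HepaRG cells (100 uM top, half-log steps, 0.5% DMSO); bidirectional fit against vehicle.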
# [9] = Tanguay_ZF_120hpf_TRUN_legacy: (Legacy) Oregon State University Tanguay Lab 120 Hour Post-fertilization zebrafish Assay for Truncated Body (AID 2283655)
# Procedure, shortened: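 Binary presence/absence of truncated body is recorded at 120 hpf by brightfield, with non-mortality endpoints skipped after death. Exposure is static from 6 hpf in sealed dark plates at 28C, using dechorionated wild-type zebrafish, 0.64% DMSO.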
# [10] = Tanguay_ZF_120hpf_NC_legacy: (Legacy) Oregon State University Tanguay Lab 120 Hour Post-fertilization zebrafish Assay for Notochord and Tail Malformation (AID 2283656)
# Procedure, shortened: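 Dechorionated Tropical 5D wild-type zebrafish embryos, one per well from 6 hpf, statically exposed to 120 hpf at 28C in 0.64% DMSO final. Notochord distortion scored present/absent by brightfield; dead embryos excluded.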
# [11] = read-out: solute carrier (SLC10A1), SLC10A1 (gene 6554); assay: LTEA_HepaRG_SLC10A1: Life Technologies and Expression Analysis (LTEA) Assay for solute carrier (SLC10A1) using HepaRG (AID 2283657; active = hit-call score of the fitted dose curve at least 0.9, where 1 is the maximum; inactive = score below 0.9); conditions: mRNA level, 48 h; actives raise or lower the signal
# Procedure, shortened: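 Transcript levels were measured by qRT-PCR after human HepaRG cells received test chemical for 48 hours, up to 100 uM in half-log dilutions. Values come from bidirectional concentration-response fitting relative to 0.5% DMSO vehicle.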
# [12] = read-out: matrix metalloproteinase-1 (MMP1), MMP1 (gene 4312); assay: LTEA_HepaRG_MMP1: Life Technologies and Expression Analysis (LTEA) Assay for matrix metalloproteinase-1 (MMP1) using HepaRG (AID 2283658; active = hit-call score of the fitted dose curve at least 0.9, where 1 is the maximum; inactive = score below 0.9); conditions: mRNA level, 48 h; actives raise or lower the signal
# Procedure, shortened: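 qRT-PCR (TaqMan, Fluidigm arrays) of MMP1 transcript, normalized against three housekeeping genes and fitted in both directions relative to 0.5% DMSO vehicle. Human HepaRG cultures received duplicate 48 h exposures across 8 points, highest 100 uM with half-log steps.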
# [13] = Tanguay_ZF_120hpf_TR_legacy: (Legacy) Oregon State University Tanguay Lab 120 Hour Post-fertilization zebrafish Assay for Touch Response (AID 2283667)
# Procedure, shortened: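 5D WT embryos; static exposure to 120 hpf, 28C, sealed/dark; DMSO 0.64% v/v final. TR scored present/absent; dead embryos excluded. Pos ctrl 5uM trimethyltin chloride.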
# [14] = read-out: Cytochrome P450 (CYP24A1_1), CYP24A1 (gene 1591); assay: LTEA_HepaRG_CYP24A1_1: Life Technologies and Expression Analysis (LTEA) Assay for Cytochrome P450 (CYP24A1_1) using HepaRG (AID 2283671; active = hit-call score of the fitted dose curve at least 0.9, where 1 is the maximum; inactive = score below 0.9); conditions: mRNA level, 48 h; actives raise or lower the signal
# Procedure, shortened: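 In this test, gene induction or suppression of CYP24A1 in human HepaRG liver cells is measured by qRT-PCR after 48 h chemical treatment (eight concentrations, maximum 100 uM). Values are fitted bidirectionally relative to DMSO.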
# [15] = Tanguay_ZF_120hpf_SWIM_legacy: (Legacy) Oregon State University Tanguay Lab 120 Hour Post-fertilization zebrafish Assay for Swim Bladder Malformation (AID 2283654);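 also: swim bladder malformation in each larva scored yes or no under brightfield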
# Procedure, shortened: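 Embryos lacking chorions were exposed individually and statically to test chemical from 6 to 120 hpf at 28C, with 0.64% DMSO as vehicle. At 120 hpf, swim bladder malformation was recorded as present or absent by brightfield microscopy.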
# [16] = CCTE_Padilla_ZF_144hpf_TERATOSCORE: (Legacy) CCTE's 144 Hour Post-fertilization zebrafish Assay Teratoscore, Padilla Lab (AID 2283679; active = hit-call score of the fitted dose curve at least 0.9, where 1 is the maximum; inactive = score below 0.9;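 as to AC50: zebrafish embryos with chorions exposed by immersion from 6-8 hpf to 5 dpf with daily renewal; teratogenicity score from eye scoring of death hatching and malformations at 144 hpf; higher score means more developmental defects relative to DMSO baseline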)
# Procedure, shortened: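 Larvae scored by eye at 144 hpf for death, hatching and malformations after a day in clean Hanks'. Before that, daily-renewed exposure at 80 uM (0.4% DMSO, 26C) from roughly 6-8 hpf through 5 dpf, 4 embryos per chemical.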
SMILES,outcome [1],outcome [2],outcome [3],outcome [4],outcome [5],outcome [6],outcome [7],outcome [8],outcome [9],outcome [10],outcome [11],outcome [12],outcome [13],outcome [14],outcome [15],AC50 [16],outcome [16]
CC(O)CO (configuration not stated),inactive,inactive,inactive,inactive,inactive,inactive,inactive,inactive,inactive,inactive,inactive,inactive,inactive,inactive,,,
COC(=O)CCCCC(=O)OC,inactive,inactive,inactive,inactive,inactive,inactive,inactive,,inactive,inactive,,,inactive,,inactive,,
CCCCCCCCC(=O)O,inactive,inactive,inactive,inactive,inactive,inactive,inactive,,inactive,inactive,,,inactive,,inactive,,
CC(=O)NC1(c2cccc(F)c2)CCN(CC[C@@]2(c3ccc(Cl)c(Cl)c3)CN(c3ccccc3)C(=O)CO2)CC1,inactive,inactive,inactive,inactive,inactive,inactive,inactive,,inactive,inactive,,,inactive,,inactive,,
NC(=O)N1C(=O)C(C(=O)c2cc(Cl)cs2)c2cc(F)c(Cl)cc21 (configuration not stated),inactive,inactive,inactive,inactive,inactive,inactive,inactive,,inactive,inactive,,,inactive,,inactive,4.57 µM (active),
O=[N+]([O-])c1ccc(O)cc1,inactive,inactive,inactive,inactive,inactive,inactive,inactive,,inactive,inactive,,,inactive,,inactive,64.4 µM (active) and 59 µM (active),
CC(C)(C)CC(C)(C)c1ccc(O)c(-n2nc3ccccc3n2)c1,inactive,inactive,inactive,inactive,inactive,inactive,inactive,,inactive,,,,inactive,,inactive,,
CC(=O)CC(C)(C)O,inactive,inactive,inactive,inactive,inactive,inactive,inactive,,inactive,inactive,,,inactive,,,,inactive
